# Laboratory results published in the supplement of paper PMC10981050.
# “And” between values parts separate entries of the source, which are not always exact repeats. Equal entries are not always repeated. Structures can show the parent of a compound that is named as a salt.
# Experiments:
# Test in all cases: cell viability relative to vehicle control; higher = less cytotoxic
# Settings in all cases: 10 µM
# K562 = test system: K562
# Summary of the method: (§1)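 Four leukaemia lines, as CRISPR-edited mutant clones and isogenic wild-type clones, were tested against Selleck bioactive, kinase and epigenetic probe libraries after removal of identity-inconsistent compounds. Cells were exposed to a single 10 µM dose for 48 h, and CellTiter-Glo luminescence was then read. Viability was calculated relative to the on-plate vehicle control.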
# MARIMO = test system: MARIMO
# Summary of the method: as §1
# MOLM14 = test system: MOLM14
# Summary of the method: as §1
# OCI-AML2 = test system: OCI-AML2
# Summary of the method: as §1
SMILES,cell viability (K562; SRSF2 genotype: SRSF2 P95H/wt),cell viability (K562; SRSF2 genotype: SRSF2 wt/wt) [%],cell viability (MARIMO; SRSF2 genotype: SRSF2 P95H/wt) [%],cell viability (MARIMO; SRSF2 genotype: SRSF2 wt/wt) [%],cell viability (MOLM14; SRSF2 genotype: SRSF2 P95H/wt) [%],cell viability (MOLM14; SRSF2 genotype: SRSF2 wt/wt) [%],cell viability (OCI-AML2; SRSF2 genotype: P95H/wt) [%],cell viability (OCI-AML2; SRSF2 genotype: wt/wt) [%]
COC(=O)N(C)c1c(N)nc(-c2nn(Cc3ccccc3F)c3ncccc23)nc1N [Riociguat (BAY 63-2521)],89.6% and 89.1%,82.6,85,99,90.2,94,96.3,108
Cc1ccc(NCCN(C)CCNc2ccnc3cc(Cl)ccc23)c2c(=O)c3ccccc3sc12,75.8% and 92.5%,76.6,78,88.2,81,79.7,85.9,84
O=C(O)COc1nn(Cc2ccccc2)c2ccccc12 [Bendazac],103% and 104%,108,106,111,103,106,111,115
COc1ccc(CCNCC(O)COc2cccc(C)c2)cc1OC (stereo unspecified) [Bevantolol hydrochloride],92.7% and 89.9%,88.2,82.8,93.4,90.6,91.2,81.8,84.8
FC(F)(F)Oc1ccc(-c2ccc3nnc(C(F)(F)F)n3c2)cc1,91% and 96.6%,102,95.7,97.8,95.2,112,89,94.4
"CS(=O)(=O)OCCCCOS(C)(=O)=O [Busulfan (Myleran, Busulfex)]",103% and 108%,98.6,99.6,107,102,106,88.6,102
O=C(O)c1cc(I)ccc1NC(=O)[C@H](Cc1ccccc1)NCc1ccccc1,102% and 98.6%,101,99.9,103,99,101,110,119
